Shown are actives, neighbours in structure and some others; about 2.4% of the full set was active somewhere.
Rango release inh = prevents RanGTP from dissociating the Rango-importin beta complex; Biochemical FRET Rango-importin beta, RanGTP-induced dissociation; hit rate 0.071% among 340,000; AID 540253; Potency, µM (series often up to 46.1 µM), without a hit: top-dose activity change, negative = inhibition; further: % of control where 0% means no effect; nearly all actives have a fitted effect of over 45% in size
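Rango FRET biosensor (snurportin-1 IBB flanked by N-terminal EYFP and C-terminal CFP10) at 0.1 uM, with 0.25 uM importin beta in PBS, 1mM DTT, 0.02% Tween-20, 0.1% BSA. 0.6 uM Ran, 2mM GTP and 0.2 uM RCC1 were then added for 45 min at room temperature. Inhibition read as loss of FRET rise.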
TDP1 inh = TDP1 (human) enzyme inhibition | Q9NUW8 | recombinant TDP1, AlphaScreen DNA substrate cleavage | Potency, µM (doses to about 130 µM), for inactives: at the highest dose activity change, negative = inhibition, most hits filed as inhibitors | hit rate 0.28% among 350,000; active means well fitted curve in the direction sought with a large enough effect; inconclusive means small, poorly fitted or top-dose-only effect, or another doubt; inactive means no such curve, though single readings can be large; an effect the other way counts as inactive or inconclusive; further: on the % scale 0 is the no-effect control and ±100 the full control effect; nearly all actives have a fitted effect of over 40% in size
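E. coli-derived human Tdp1, 1 nM final. Cpd preinc 15 min RT; substrate 15 nM final, 5 min RT; AS bead mix 10 ug/ml final, 10 min RT. Signal loss = tyrosine-FITC cleavage. No-enzyme wells = max signal.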
ClpP mod = qHTS Assay for Activators of ClpP | Potency, µM (doses to about 57.5 µM), for the others: top-dose activity change, negative = active | purified B. subtilis ClpP, FRET peptide cleavage, 20 min | AID 651965, 2013 | hit rate 1.9% among 340,000 | ATP-dependent Clp protease proteolytic subunit (Bacillus subtilis (strain 168)), P80244; active means well fitted falling curve with a large enough effect; inconclusive means small, poorly fitted or top-dose-only effect; inactive means no such curve, though single readings can be large or run the other way; further: the source files actives as falling curves though it sought activators and does not explain the sign; nearly all actives have a fitted effect of over 65% in size
Target sequence (P80244 whole entry, looked up): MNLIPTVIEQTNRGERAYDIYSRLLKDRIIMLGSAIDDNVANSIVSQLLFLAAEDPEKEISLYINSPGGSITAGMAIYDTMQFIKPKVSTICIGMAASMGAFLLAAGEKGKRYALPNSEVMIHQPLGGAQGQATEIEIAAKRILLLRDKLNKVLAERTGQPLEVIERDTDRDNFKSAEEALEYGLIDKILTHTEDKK
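Purified B. subtilis ClpP, 10 microg/mL final in Tris/HCl pH8 with KCl, BSA, glycerol and Tween-20, cleaved an Abz/nitrotyrosine-quenched decapeptide. Fluorescence (ex 320, em 430) was read at 0 and 20 min at room temperature. Delta was normalized to 5.8 microM ADEP and DMSO/no-enzyme controls.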
PTAP TSG101 blk = blocks PTAP/TSG101 interaction to inhibit HIV-1 budding. Q99816. Fluorescence polarization, FITC-PTAP peptide / Tsg101 binding. Potency, µM (series often up to 115 µM), inactives show at the highest dose activity change, negative = inhibition, hits mostly inhibitors. 340,000 tested, under 10 active. AID 493005; active means well fitted inhibition curve with a large enough effect in the main read-out, with a control signal flat, not every such curve was filed as active; inconclusive means small, poorly fitted or top-dose-only effect, or effect the other way, or a change in a side signal; inactive means no such curve, though single readings can be large or run the other way; further: % of control where 0% means no effect
Target sequence (Q99816 whole entry, looked up): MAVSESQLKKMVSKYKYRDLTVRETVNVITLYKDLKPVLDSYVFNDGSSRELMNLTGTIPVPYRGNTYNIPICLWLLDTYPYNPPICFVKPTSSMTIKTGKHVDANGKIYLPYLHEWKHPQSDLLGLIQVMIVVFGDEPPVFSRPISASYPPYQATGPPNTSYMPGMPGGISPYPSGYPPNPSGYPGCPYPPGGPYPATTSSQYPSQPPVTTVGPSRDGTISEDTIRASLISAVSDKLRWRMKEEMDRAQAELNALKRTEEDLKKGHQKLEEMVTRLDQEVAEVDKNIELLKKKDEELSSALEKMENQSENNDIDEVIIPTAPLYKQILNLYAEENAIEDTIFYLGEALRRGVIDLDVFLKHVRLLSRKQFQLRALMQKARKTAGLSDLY
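Steps: Tsg101 binding domain dispensed (10 uM final), compounds pinned in DMSO, FITC-labeled PTAP-motif peptide added (50 nM final); after 20 min binding at room temperature, polarization measured.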
ALOX12 inh = ALOX12 (human) lipoxygenase inhibition; purified 12hLO, xylenol orange hydroperoxide absorbance; Potency, µM (series often up to 108 µM), inactives show top-dose activity change, negative = inhibition, hits mostly inhibitors; hit rate 1.1% among 580,000; AID 1671190; active means well fitted curve in the direction sought with a large enough effect; inconclusive means small, poorly fitted or top-dose-only effect, or another doubt; inactive means no such curve, though single readings can be large; an effect the other way counts as inactive or inconclusive; further: on the % scale 0 is the no-effect control and ±100 the full control effect
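Purified human 12hLO at 150 nM in 25 mM Hepes, 0.01% Triton X-100, pH 7.0, preincubated 15 min at room temperature with compound. Reaction started with 40 uM arachidonic acid, 30 min at room temperature. Hydroperoxide measured by Fe-xylenol orange, 573/405 nm absorbance ratio.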
Rango complex inh = inhibitors of Rango-importin beta complex formation | Q14974 | Rango CFP/YFP FRET sensor + importin beta, 45 min | Potency, µM (top dose mostly 92.2 µM), inactives show at the highest dose inhibition of complex formation | hit rate 0.031% among 340,000;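 further: 0% = DMSO wells and 100% = buffer wells lacking importin beta; nearly all actives have a fitted effect of over 15% in size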
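Inhibition scored from the CFP 486 nm/YFP 530 nm FRET ratio 45 min after adding 0.125 microM importin beta to 50 nM Rango biosensor preincubated 5 min with compound (room temperature, PBS with DTT, Tween-20, BSA). No-importin wells as positive control.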
* hit, by the source's call; u = inconclusive; x = no result given; [ ] = remark or other dose. Unless noted, the call rests on the fitted dose curve. Potency means the concentration at half of the fitted maximal effect.

SMILES | Rango release inh | TDP1 inh | ClpP mod | PTAP TSG101 blk | ALOX12 inh | Rango complex inh
CCN(Cc1ccc(OC)c(OC)c1)C(=O)CSc1nc(C2CC2)nc2ccccc12 | x | x | x | x | -4% | x
CC1=CC(c2ccc(Cl)cc2)n2nc(NS(=O)(=O)c3ccc(C)cc3)nc2N1 (configuration not stated) | u | 0% | 22µM* | -4% | u | u
Cc1cc(=O)n2c3ccccc3n(CC(O)CN3CCC(C)CC3)c2c1C#N (configuration not stated) | 12% | 3% | 35µM* | -2% | -11% | 0%
Nn1c(-c2ccco2)n[nH]c1=S | 9% | 4% | -11% | -6% | u | 5%
COCCn1c(C)cc(C(=O)C(=O)Nc2nnc(COc3ccc(C)c(C)c3)s2)c1C | x | x | x | x | -25% | x
Cc1ccc2c(CN(C)CCOc3ccc(Br)cc3)cc(=O)oc2c1 | x | x | x | x | 13% | x
Cc1ccc(CNc2oc(-c3ccc(COc4ccc(Cl)cc4)o3)nc2C#N)cc1 | x | 4% | u | x | u | x
Cc1ccc(N(CC(O)COCc2ccco2)S(=O)(=O)c2ccc(C)cc2)cc1 (configuration not stated) | 0% | 2% | 0% | -13% | 35µM* | 11%
CCCc1cc(C(N)=O)c(NC(=O)c2ccoc2C)s1 | -4% | 7% | -22% | 0% | 32µM* | 5%
CCC(Sc1ncnc2c1c(-c1ccccc1)cn2-c1ccc(OC)cc1)C(=O)OC (configuration not stated) | -15% | -1% | 32µM* | 0% | -20% | -4%
CN1CCN(CC(=O)Nc2nnc(-c3cccs3)s2)CC1 | 1% | 5% | 22µM* | 1% | -13% | 1%
Cc1cc(C)c(C)c(C(=O)CSc2nnnn2C)c1C | x | x | x | x | 65% | x
O=C(N1CCN(Cc2ccccc2)CC1)C(Cl)(Cl)Cl | -11% | -4% | 13µM* | -8% | -25% | 3%
Cc1ccc2[nH]c3c(=O)n(CCN4CCOCC4)cnc3c2c1 | 1% | 8% | u | -5% | 1% | -1%
COc1ccc(OC)c(/C=N/NC(=O)c2ccncc2)c1 | 17% | x | -1% | -2% | 16% | 0%
O=C(NCCN1CCOCC1)c1cc(-c2ccc(F)cc2)nc2ccccc12 | 1% | x | 25µM* | 0% | -13% | 4%
O=C1NCCCCCCN(C(=O)c2ccc3ccccc3n2)[C@H]2CCC[C@@H]12 | x | x | x | x | -4% | x
CCCCCCOC(=O)CCC | x | x | x | x | 7%[176 µM] | x
CCCCOc1ncnc2c1[nH]c1ccc(OCC)cc12 | -10% | 5% | -29% | 0% | 3% | 0%
CCOc1ccc(N=C2NN=C(c3cc(C)n(CC4CCCO4)c3C)CS2)cc1 (configuration not stated) | 0% | 8% | 0% | -1% | 40µM* | 1%
Cc1ccccc1CNC(=O)COc1ccc(-c2nc(C(C)C)no2)cc1 | x | x | x | x | -5% | x
Cc1cc(C)c(CN2CCN(Cc3ccc(C)o3)C(CCO)C2)c(-n2cccn2)c1 (configuration not stated) | -10% | 2% | 25µM* | -1% | -2% | 2%
CCCCNc1nc(-c2c(N)n(CCC)c(=O)n(C)c2=O)cs1 | x | x | x | x | -46% | x
O=C(N[C@@H]1CCN(C(=O)CCCn2cccn2)C[C@H]1O)c1ccccn1 | x | x | x | x | 15% | x
O=C(/C=C/c1ccco1)OCC(=O)C12CC3CC(CC(C3)C1)C2 | x | x | x | x | 40µM* | x
SMILES | Rango release inh | TDP1 inh | ClpP mod | PTAP TSG101 blk | ALOX12 inh | Rango complex inh
COc1cc(NC(=O)c2ccc(Cn3ccn4nc5c(c4c3=O)CCCC5)cc2)cc(OC)c1OC | x | x | x | x | 6% | x
O=C(O)c1ccc(NC(=S)NC(=O)c2ccc3ccccc3c2)cc1 | -1% | 32µM* | 26% | -1% | u | 8%
COc1ccc(CN2CCC3(C2)C(=NC2CCCC2)NC(=O)N3c2cccc(OC)c2)cc1 (configuration not stated) | x | x | x | x | 1%[6.33 µM] | x
O=C(Cn1c(-c2cccs2)cc2cc(Cl)ccc21)N1CCN(c2ccccc2F)CC1 | x | 5% | 13µM* | x | -24% | x
Nc1nnc(-c2cc3ccccc3oc2=O)s1 | u | 1% | 25µM* | -9% | 26% | u
CCOc1ccc2[nH]c3c(N4CCC5(CC4)OCCO5)ncnc3c2c1 | -2% | 1% | 32µM* | -2% | 6% | -1%
Cc1nc(-c2ccccc2OC2CN(C(=O)c3cc(F)ccc3F)C2)no1 | x | x | x | x | 27% | x

Source: PubChem
